The list is not random: actives were taken first. Their share in the collection is about 4%.
TRHR enhancer – allosterically enhances the human TRH receptor | actives 0.66% (n = 360,000) | enhancement, % at 2 µM | P34981 | TRHR cells, fluo-8 calcium fluorescence, EC20 TRH enhancement; in the data active = enhancement above about 30%; also: 0% is about no effect
Target sequence (P34981 whole entry, looked up): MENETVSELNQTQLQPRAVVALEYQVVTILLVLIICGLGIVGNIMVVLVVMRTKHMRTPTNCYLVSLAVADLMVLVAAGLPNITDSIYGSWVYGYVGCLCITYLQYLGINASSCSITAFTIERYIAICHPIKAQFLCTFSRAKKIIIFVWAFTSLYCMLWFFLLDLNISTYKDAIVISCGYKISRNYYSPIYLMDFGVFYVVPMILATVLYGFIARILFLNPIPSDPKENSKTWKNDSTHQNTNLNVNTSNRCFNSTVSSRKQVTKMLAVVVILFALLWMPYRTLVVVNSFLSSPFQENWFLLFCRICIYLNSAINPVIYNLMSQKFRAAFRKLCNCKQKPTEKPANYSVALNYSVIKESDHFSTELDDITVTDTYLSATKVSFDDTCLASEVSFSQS
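TRHR-expressing cells loaded with fluo-8 calcium dye were read kinetically (ex 480/em 530) during compound addition, then stimulated with an EC20 of TRH (10 nM final). Enhancement of the Gq-mediated intracellular calcium response was scored.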
D1 potentiator – enhances dopamine response at the human D1 receptor; P21728; HEK293 TREx D1 cells, calcium flux, dopamine EC20 potentiation; potentiation, % at 10 µM; actives 0.036% (n = 360,000); AID 504651; in the data active = potentiation above about 30%; also: 0% is about no effect
D1 antagonist – human D1 dopamine receptor antagonism. P21728. HEK293 TREx D1 cells, calcium flux, dopamine EC80; active compounds read low. activity change, negative = inhibition, % at 10 µM. actives 3.2% (n = 360,000). AID 504652; in the data active = activity change below about -30%; also: % is scaled to controls: 0 for no effect and ±100 for the full control effect
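After overnight tetracycline induction at 30 C, force-coupled D1 HEK293 cells took up a no-wash calcium dye at room temperature. Compounds were added and monitored 180 s, and the response to EC80 dopamine was then recorded.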
GRP78 ERSR act – ER stress response induction in glioma; U87-MG GRP78 promoter luciferase reporter, 16 h; Potency, µM, inactives show at the highest dose activation, usual class: activators; actives 0.02% (n = 420,000); AID 602332; active = well fitted activation curve with a large enough effect; also: potency is read from the fitted curve at half-maximal effect; series mostly up to about 76 µM; % of control where 0% means no effect; nearly all actives have a fitted effect of over 35% in size
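Stably transfected U87-MG human glioma cells carrying a GRP78-based luminescent sensor were seeded at 1000 cells/well, pin-dosed with compounds and incubated 16 h. Luciferase reagent was then added, and end-point luminescence was read after 10 min at room temperature.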
TRHR agonist – activates the human TRH receptor; AID 493084; P34981; TRHR cells, calcium flux fluo-8, FDSS agonist mode; activation, % at 2 µM; actives 0.18% (n = 360,000); also: 0% is about no effect
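TRHR-expressing cells, plated overnight in medium with 10% serum, were loaded with fluo-8 calcium dye at room temperature. After a 10 s baseline, library compound was pin-added and calcium release was recorded kinetically (ex 480/em 530) as agonist response.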
D1 ag – agonists of human D1 dopamine receptor; P21728; HEK293 T-REx D1 cells, calcium flux, agonist mode; activation, % at 2 µM; actives 1% (n = 360,000); AID 504660; also: 0% is about no effect
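Agonism was scored from calcium flux recorded over 180 s (1 read/s) after pintool compound addition, following a 10-cycle baseline. Cells were inducible force-coupled HEK293 TREx D1, plated overnight at 30 C and loaded with no-wash calcium dye.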
* marks the source's active call; other numbers are inactive results; / = not tested or not shown. Rule as the data show it, unless noted: active = activation above about 30%; inactive = the rest.

SMILES	TRHR enhancer	D1 potentiator	D1 antagonist	GRP78 ERSR act	TRHR agonist	D1 ag
Cc1nccc(-c2cc(-c3ccc(Cl)cc3Cl)no2)n1	32.8*	-5.0	-14.4	3.5%	-0.3	1.1
CCCOC(=O)C1[C@H]2C(=O)N(C(C)c3ccc(OC)cc3)C[C@]23C=C[C@H]1O3 (some centres not stated)	0.7	-0.9	4.0	-2.7%	0.2	0.7
CSc1ccccc1NC(=O)C1CCN(S(C)(=O)=O)CC1	-2.0	-2.5	12.1	-1.0%	0.2	1.6
COc1ccccc1NC(=O)Cn1nnc(C(=O)NCc2ccc3c(c2)OCO3)c1N	25.9	0.8	6.1	-4.9%	0.0	2.4
O=C1CC(c2nc3ccccc3[nH]2)CN1c1ccccc1 (configuration not stated)	31.2*	-2.8	-0.5	-2.8%	-0.8	1.8
Cn1cc(S(=O)(=O)N2CCCC2)cc1C(=O)Nc1ccc(C(F)(F)F)cc1	4.1	-2.0	-0.3	-0.3%	-0.8	33.2*
COc1ccc2nc3sc(C(=O)NCCN4CCc5ccccc5C4)cc3cc2c1	6.8	9.8	-4.1	1.1%	0.9	0.9
CCCCCn1c(=N)c(S(=O)(=O)c2ccccc2)cc2c(=O)n3ccccc3nc21	-4.3	-0.1	-61.6*	-1.7%	-0.7	1.2
COc1cc(O)c(C(CCN2CCCC2)c2ccc3c(c2)OCO3)c(OC)c1 (configuration not stated)	16.0	-3.3	21.1	-3.4%	-0.2	6.7
CCCCn1c(NCc2ccccc2NS(=O)(=O)c2ccc(C)cc2)nc2ccccc21	-4.5	-12.7	-32.1*	-2.2%	1.2	3.9
COc1ccc(/C(C)=N/Nc2nc(C)c(C(C)=O)s2)cc1	4.4	2.0	-33.0*	6.4%	-0.2	4.0
CC(C)Nc1nc(Oc2cccc(Cl)c2Cl)cc(C(F)(F)F)n1	-13.9	-7.8	-32.4*	-3.0%	3.5	14.4
O=C(OCn1ncc(Br)c(Br)c1=O)c1ccccc1Cl	-3.2	-7.5	-9.8	-17.1%	-0.4	-2.8
O=S1(=O)C2CC3C=CC2(O3)C(OCc2ccc(Cl)c(Cl)c2)C(Cc2ccccc2)N1Cc1ccc(Cl)c(Cl)c1 (configuration not stated)	/	/	/	-2.0%	/	/
O=C(Nc1ccc(N2CCN(C(=O)c3ccco3)CC2)cc1)c1ccc([N+](=O)[O-])cc1Cl	-0.5	-0.9	-6.5	-3.5%	0.1	12.9
COc1ccc(Cl)cc1NC(=O)Nc1cccc([N+](=O)[O-])c1C	-1.0	-17.0	-64.1*	-2.9%	0.7	7.4
CCOc1cccc(CN2CCCC(C(=O)Nc3cccc(-n4cccn4)c3)C2)c1 (configuration not stated)	2.2	-8.6	-10.8	-4.9%	0.3	8.2
CCNC(=O)c1c(NC(=O)c2nc(SCC)ncc2Cl)sc2c1CCCC2	/	/	/	-3.8%	/	/
CCOc1cc(S(=O)(=O)Nc2ncn[nH]2)ccc1Br	4.9	-4.8	-51.8*	-2.6%	0.3	2.0
CCCOc1ccc(C(=O)Nc2ccc(S(=O)(=O)N3CCN(C)CC3)cc2)cc1	-1.8	-11.0	-72.5*	-8.3%	0.0	9.7
COC(=O)c1cc(S(=O)(=O)N2CCC(c3ccccc3)C2)c[nH]1 (configuration not stated)	4.8	-3.8	-17.2	-4.0%	-0.4	13.6
CCOC(=O)c1ccc(NC(=O)C(CC)Sc2nc3ccncc3[nH]2)cc1 (configuration not stated)	-1.9	-0.8	25.3	-0.4%	-0.9	53.1*
COc1ccc(C(CNC(=O)c2ccc(C)cc2)N2CCOCC2)cc1 (configuration not stated)	-4.0	0.3	-0.2	-2.3%	0.7	0.7
O=S(=O)(c1c(F)cccc1F)N1CCN(Cc2c(O)ccc3ccccc23)CC1	-2.9	-3.3	0.4	-0.4%	0.7	3.7
C[C@@]12CC(=O)NC1N(C(=O)c1cccc(C(F)(F)F)c1)C(c1ccccc1O)C2 (some centres not stated)	1.0	-1.8	/	-4.0%	0.1	0.0
SMILES	TRHR enhancer	D1 potentiator	D1 antagonist	GRP78 ERSR act	TRHR agonist	D1 ag
Cc1ccc(SCc2nc(-c3ccc(C(=O)NCC(C)c4ccccc4)cc3)oc2C)cc1 (configuration not stated)	10.0	3.5	-4.8	-3.5%	4.0	30.4*
O=C(CCC(=O)N1CCSc2ccccc21)Nc1cccc(F)c1	-3.1	-2.5	-30.9*	2.0%	1.0	3.7
O=C(CSc1nnc(Cc2ccccc2)n1-c1ccccc1)NNC(=O)Cc1ccccc1	31.4*	3.4	3.2	-2.0%	0.1	3.2
CCOC(=O)CN(C(=O)CSc1nnc(C)n1-c1ccccc1)c1cccc([N+](=O)[O-])c1	5.2	-2.6	-4.6	-4.6%	-0.7	0.8
COc1ccc(-c2cc(=O)c3cc(O)ccc3o2)cc1	1.5	-2.2	-33.6*	1.0%	-0.5	-2.0
CCN(CC(=O)Nc1c(F)cccc1F)C(=O)Cn1[nH]c(=O)c2ccccc2c1=O	-0.5	-2.4	-49.6*	-7.8%	0.1	1.5
CC(NC(=O)Nc1cccc([N+](=O)[O-])c1)(C(F)(F)F)C(F)(F)F	2.8	1.6	-35.6*	-10.5%	0.9	26.3
Cc1cc(C)n(-c2ccc(Cl)c(C(=O)Nc3ccc(OC(F)(F)F)cc3)n2)n1	2.4	-1.2	-36.4*	-3.4%	0.4	1.3
O=C(O)c1cc(NCc2ccc(F)cc2)ccc1N1CCOCC1	16.9	-7.3	-5.2	-0.7%	0.5	1.3
Cc1nc2ccc(S(=O)(=O)CCC(=O)Nc3ccc(C(C)C)cc3)cc2s1	15.4	0.2	-56.8*	-1.4%	-0.3	0.4
O=C(NCc1cccs1)c1cc(S(=O)(=O)N2CCOCC2)ccc1N1CCCC1	-4.9	-2.3	-5.3	-3.3%	-0.3	1.2
COc1ccc(N2C(=O)NC3CC2(C)Oc2ccccc23)cc1 (configuration not stated)	-4.1	-6.6	-39.0*	-3.5%	0.5	0.3
O=C(Nc1ccc(Cl)c(Cl)c1)Nc1ccon1	17.6	-2.8	-23.4	-1.2%	1.6	26.3
Cc1ccc(-n2ncc3c(NCCCN4CCOCC4)ncnc32)cc1Cl	2.9	-3.8	-23.7	-5.4%	-0.1	7.2
CCCCOc1ccc(C(O)C(CN2CCCCC2)c2ccccc2)cc1 (configuration not stated)	1.1	-2.8	-7.4	-2.7%	0.5	3.0
Fc1ccc(NCc2nnc3n2CCCCC3)cc1Cl	-3.1	4.5	-27.8	-2.5%	0.0	-0.8
S=C(Nc1ccc2nccnc2c1)N1CCCC1	0.5	-0.1	-3.5	-1.5%	0.3	1.2

Assay outcomes: PubChem, National Center for Advancing Translational Sciences (NCATS)
